# High-throughput results from PubChem BioAssay.
# The list is not random: actives were taken first. Their share in the collection is about 1.1%.
# PI4K2A block – PI4K2A (human) kinase inhibition. Q9BTU6. purified PI4K2A, ADP-Glo luminescence, 1 h; active compounds read low. activity change, negative = inhibition, % at 76.9 µM. 420,000 compounds, 0.13% hits. AID 1346378; in the data active = activity change below about -50%; inconclusive = mostly about -30% to -49%
# Target sequence (Q9BTU6 whole entry, looked up): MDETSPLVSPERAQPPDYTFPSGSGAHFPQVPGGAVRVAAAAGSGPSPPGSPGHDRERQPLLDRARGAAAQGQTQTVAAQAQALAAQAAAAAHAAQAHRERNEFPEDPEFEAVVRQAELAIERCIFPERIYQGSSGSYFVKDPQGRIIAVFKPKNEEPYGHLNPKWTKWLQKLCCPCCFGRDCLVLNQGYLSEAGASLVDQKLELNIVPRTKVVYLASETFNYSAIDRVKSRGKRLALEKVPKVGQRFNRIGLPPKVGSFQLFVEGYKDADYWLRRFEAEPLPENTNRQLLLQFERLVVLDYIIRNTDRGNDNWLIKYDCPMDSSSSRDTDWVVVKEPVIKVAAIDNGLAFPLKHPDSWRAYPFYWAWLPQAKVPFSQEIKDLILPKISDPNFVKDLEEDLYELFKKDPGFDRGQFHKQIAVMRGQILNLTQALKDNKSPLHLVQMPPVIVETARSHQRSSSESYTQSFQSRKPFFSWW
#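 In this quantitative HTS, ADP production by PI4K2A was quantified luminescently after 1 h at ambient temperature; 100 microM adenosine served as plate-quality control.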
# TrxR1 substrate – rat thioredoxin reductase 1 substrate activity; 390,000 compounds, 0.01% hits; purified TrxR1 substrate turnover, NADPH consumption readout; O89049; Potency, µM (top dose mostly 114 µM); note: nearly all actives have a fitted effect of over 50% in size
#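 Rat TrxR1, dispensed at 90 nM, was prereduced with 400 uM NADPH (final) for 5 min at ~22 deg C, then incubated with compound 15 min before 400 uM selenite. A first-read NADPH fluorescence drop versus no-compound background flagged substrates.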
# GALK inh – blocks human galactokinase activity; Purified GALK, Kinase-Glo residual ATP luminescence; Potency, µM (highest dose often 57.5 µM), usual class: inhibitors; P51570; 270,000 compounds, 0.007% hits; AID 1868
#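 Quantitative HTS: GALK 5 nM, ATP 35 uM, galactose 100 uM, 1 h room temperature, then luciferase-based ATP detection.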
# TrxR1 inh-1 – blocks rat thioredoxin reductase 1; O89049; recombinant rTrxR1, NADPH fluorescence consumption, selenite substrate; Potency, µM (top dose mostly 114 µM), most hits filed as inhibitors; 390,000 compounds, 1% hits; note: nearly all actives have a fitted effect of over 65% in size
#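 Rat TrxR1 (90 nM in the dispensed reagent) was pre-reduced with 400 uM NADPH for 5 min at room temperature, then incubated with compound for 15 min. After 400 uM selenite was added, NADPH fluorescence (Ex 340/Em 450 nm) was followed for 8 min.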
# TRb-SRC2 inh – TRb-SRC2 (human) interaction inhibition; shares compounds with TrxR1 inh-1; AlphaScreen TRb LBD-SRC2 peptide binding, luminescence; Potency, µM; 30 compounds, 50% hits; calls by dose curve
# HepG2 tox – HepG2 cytotoxicity, 72 h ATP readout | AID 2447 | shares compounds with TrxR1 inh-1 | HepG2 viability, ATP luminescence (CellTiter-Glo), 72 h | Potency, µM | 40 compounds, 50% hits; calls by dose curve
# AR SRC2 FP – AR-SRC2 (human) interaction inhibition, selectivity. shares compounds with TrxR1 inh-1. AR-LBD Tx-SRC2-3 fluorescence polarization, 3 h. calls only. 25 tested, under 10 active. AID 2448; call rule not given here
# PPARg-DRIP2 inh – PPARg-DRIP2 (human) interaction inhibition, selectivity. shares compounds with TrxR1 inh-1. PPARg LBD / Texas Red DRIP-2 peptide, fluorescence polarization, 3 h. Potency, µM. 25 tested, under 10 active; calls by dose curve
# VDR-SRC2 FP sel – VDR-SRC2 (human) interaction inhibition, selectivity; VDR LBD/SRC2-3 peptide, fluorescence polarization, 3 h; shares compounds with TrxR1 inh-1; Potency, µM; 25 tested, under 10 active; AID 2455; calls by dose curve
# TRb-SRC2 FP Fluo – TRb-SRC2 (human) inhibition, fluorescein FP confirmation | TRb LBD / fluorescein-SRC2 peptide, fluorescence polarization | Potency, µM | 20 tested, under 10 active | AID 2487 | shares compounds with TrxR1 inh-1; call rule not given here
# GR counterassay – glutathione reductase inhibition, TrxR1 selectivity check; shares compounds with TrxR1 inh-1; purified GR, DTNB reduction absorbance 405 nm kinetic; activity change, negative = inhibition, % at 57.1 µM; 55 tested, under 10 active
# TrxR1 inh-2 – blocks rat thioredoxin reductase 1 in hit validation | Potency, µM, hits mostly inhibitors | 55 compounds, 50% hits | shares compounds with TrxR1 inh-1 | recombinant TrxR1, NADPH fluorescence consumption, selenite substrate
# TrxR1 insulin MOA – TrxR1 inhibitors: insulin reduction mechanism-of-action test; shares compounds with TrxR1 inh-1; TrxR1 Trx-coupled insulin reduction, NADPH absorbance 340 nm; Potency, µM; 55 compounds, 20% hits; AID 652037;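 active = compounds with a measured potency under 100 micromolar; inconclusive = filed, but no rule given; inactive = potency at or above that, or unmeasurable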
# TrxR1 inh-3 – blocks rat TrxR1 reduction of DTNB; Potency, µM; AID 652256; shares compounds with TrxR1 inh-1; purified TrxR1, DTNB reduction, A412; 55 compounds, 90% hits;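 active = a half-inhibiting concentration could be measured and was below 100 µM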
# Hits are given with their value; n = inactive; u = inconclusive; x = no result shown; ! = not active in a repeat; [ ] = another dose, or the depositor's remark. Unless noted, calls come from the whole dose curve; as a rule, active = well fitted curve in the direction sought with a large enough effect; inconclusive = small, poorly fitted or top-dose-only effect, or another doubt; inactive = no such curve, though single readings can be large; an effect the other way counts as inactive or inconclusive.
SMILES,PI4K2A block,TrxR1 substrate,GALK inh,TrxR1 inh-1,TRb-SRC2 inh,HepG2 tox,AR SRC2 FP,PPARg-DRIP2 inh,VDR-SRC2 FP sel,TRb-SRC2 FP Fluo,others
O=C1Nc2ccccc2C1(c1ccc(O)cc1)c1ccc(O)cc1,n,x,x,x,x,x,x,x,x,x,
OC[C@H]1O[C@@H](n2cnc3c(=S)nc[nH]c32)[C@H](O)[C@@H]1O,n,x,x,x,x,x,x,x,x,x,
CC1CCN(C(=O)C(C)OC(=O)c2ccc(S(C)(=O)=O)c([N+](=O)[O-])c2)CC1 (stereo not given),x,n,x,11.2µM,7.3µM,n,n,n,n,3.6µM,
O=C(COC(=O)c1cccc([N+](=O)[O-])c1Cl)NC1C2CC3CC(C2)CC1C3 (stereo not given),x,x,x,x,44.4µM,n,n,n,n,x,
O=C(Nc1cccnc1)c1ccc2nc(-c3ccccc3)c(-c3ccccc3)nc2c1,n,n,n,n,x,x,x,x,x,x,
Cn1cccc1C(=O)NC(=O)COC(=O)c1ccc(S(C)(=O)=O)c([N+](=O)[O-])c1,n,n,x,4.47µM!,26.8µM,u,n,51.6µM,u,u,
O=C(COC(=O)c1ccc(Cl)c([N+](=O)[O-])c1)NC1C2CC3CC(C2)CC1C3 (stereo not given),x,x,x,x,n,n,n,n,n,x,
O=S1(=O)c2ccc(N3CCCC3)cc2Oc2ccccc2CN1Cc1cn(Cc2ccc(F)cc2)nn1,n,x,x,x,x,x,x,x,x,x,
Cc1ccc(F)cc1NC(=O)COC(=O)c1ccc(S(C)(=O)=O)c([N+](=O)[O-])c1,x,n,x,2µM,n,12.5µM,x,x,x,n,
CCOC(=O)c1cc(=O)c2c(OCC(COc3cccc4oc(C(=O)OCC)cc(=O)c34)OC(=O)[C@@H](N)CCCCN)cccc2o1,n,x,x,x,x,x,x,x,x,x,
Cc1ccccc1CNC(=O)C(C)n1nc(C)n2c(cc3occc32)c1=O (stereo not given),n,n,x,n,x,x,x,x,x,x,
O=C(c1ccc(-c2ccc([N+](=O)[O-])cc2)o1)N1CCCC(C(F)(F)F)C1 (stereo not given),n,n,x,u,x,x,x,x,x,x,
CS(=O)(=O)c1ccc(C(=O)OCC(=O)NC(=O)NC2CCCCC2)cc1[N+](=O)[O-],x,n,x,7.08µM,16.7µM,n,n,u,48.7µM,13.9µM,
Cc1ccc(C(=O)CSc2nc(C)cc(=O)[nH]2)cc1,n,n,n,n,x,x,x,x,x,x,
O=C(c1ccc(-c2ccc([N+](=O)[O-])cc2)o1)N1CCCCCCC1,n,n,x,5.01µM,x,x,x,x,x,x,GR counterassay=n;TrxR1 inh-2=4.74;TrxR1 insulin MOA=n;TrxR1 inh-3=1.05µM
COc1cccc(CNC(=O)COC(=O)c2ccc(S(C)(=O)=O)c([N+](=O)[O-])c2)c1,x,n,x,1.26µM,n,n,n,n,n,n,
O=C(COC(=O)c1ccc(F)c([N+](=O)[O-])c1)NC1C2CC3CC(C2)CC1C3 (stereo not given),x,x,x,x,8.7µM,u,n,n,n,x,
N#C[C@H]1C[C@H]2C[C@@H]2N1C(=O)[C@@H](N)C12CC3CC(CC(O)(C3)C1)C2,n,x,x,x,x,x,x,x,x,x,
Cc1ccc(CCNC(=O)c2cn(C)c3ccc(S(=O)(=O)N4CCC(C)CC4)cc3c2=O)cc1,n,n,x,n,x,x,x,x,x,x,
CS(=O)(=O)c1ccc(C(=O)OCC(=O)NCC2CCCO2)cc1[N+](=O)[O-] (stereo not given),x,n,x,3.55µM,n,u,n,n,n,n,
O=C(CN(CCc1ccccc1)C(=O)CNS(=O)(=O)c1ccccc1)NCc1ccco1,n,n,n,n,x,x,x,x,x,x,
